Sampled rows, rich in hits. Any-hit rate of the full collection: about 7.3%.
FMDV inh = foot and mouth disease virus antiviral activity; FMDV antiviral cell-based qHTS; Potency, µM (series often up to 57.9 µM), actives largely listed as inhibitors; hit rate 1.2% among 410,000; calls by dose curve; tested in HEK293T cells; note: read-out not given here; nearly all actives have a fitted effect of over 45% in size
VACV mCherry inh = inhibitors of vaccinia virus infection (mCherry reporter signal) | Vaccinia virus mCherry reporter infection, fluorescence | Potency, µM (series often up to 36.5 µM), actives largely listed as inhibitors | hit rate 0.63% among 310,000; calls by dose curve; tested in A549 cells; note: nearly all actives have a fitted effect of over 35% in size
HCV inh = blocks hepatitis C virus. Huh7.5.1 HCVcc-Cre infection, luciferase reporter, 44 h. Potency, µM (series often up to 41.8 µM), usual class: inhibitors. hit rate 3.4% among 340,000. AID 651820
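After 44 h co-culture of compound, cells and HCVcc-Cre (~0.5 moi), substrate is added for 15 min at room temperature and luciferase measured over 15 sec. Cells were seeded at 1,000/well and pre-cultured 4 h.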
Vaccinia Venus = vaccinia inhibition (Venus reporter). Potency, µM (series often up to 36.5 µM), actives largely listed as inhibitors. Vaccinia virus Venus reporter expression, fluorescence. AID 720580. hit rate 0.46% among 330,000; calls by dose curve; tested in A549 cells; note: nearly all actives have a fitted effect of over 30% in size
HCMV inh = inhibitors of human cytomegalovirus | HFF cells, HCMV-luciferase reporter, 72 h; active compounds read low | activity change, negative = inhibition, % at 57.5 µM | hit rate 4.5% among 410,000 | AID 1259415; in the data active = activity change below about -60%; inconclusive = no clear call, values can overlap the other calls; inactive = above about -39%
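Inhibition of viral replication was scored as loss of reporter luminescence in HFFs infected with HCMV-luciferase (MOI 1 PFU/cell) for 72 h; compounds tested at 2 doses, normalized to buffer and Salinomycin controls.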
HCV inh confirm = HCV inhibition, cherry-pick confirmation. shares compounds with HCV inh. HCVcc-Cre infectious virus cell assay, luciferase, inhibition. Potency, µM (titrated, usually from 41.8 µM), usual class: inhibitors. hit rate 78% among 640. AID 720575; note: nearly all actives have a fitted effect of over 80% in size
HCV host tox = counter-screen for HCV inhibitors: host cell cytotoxicity | shares compounds with HCV inh | HCV host cell line cytotoxicity counterscreen | Potency, µM (top dose mostly 41.8 µM), most hits filed as inhibitors | hit rate 22% among 640 | AID 720576;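 note: 44 h compound exposure; nearly all actives have a fitted effect of over 55% in size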
Numbers stand for hits; 0 = inactive; ? = inconclusive; - = no result shown; ! = a repeat was not active; [ ] = another dose, or the depositor's remark. Unless noted, calls come from the whole dose curve; as a rule, active = well fitted curve in the direction sought with a large enough effect; inconclusive = small, poorly fitted or top-dose-only effect, or another doubt; inactive = no such curve, though single readings can be large; an effect the other way counts as inactive or inconclusive.

SMILES	FMDV inh	VACV mCherry inh	HCV inh	Vaccinia Venus	HCMV inh	HCV inh confirm	HCV host tox
Cn1nc(C(F)(F)F)c2cc(NC(=O)OCc3ccc(C(C)(C)C)cc3)sc21	22µM	0	?	0	0	25µM	?
COC(=O)C1=C(C(=O)OC)SC2(S1)C(C(=O)OC)=C(C(=O)OC)Sc1c2ssc1=O	32µM	7.1µM	?	7.1µM	-77	10µM	7.9µM
O=C(NCc1ccco1)c1ccc(Cn2c(SCc3ccc(F)cc3)nc3cccnc32)cc1	0	0	-	0	0	-	-
C[C@H]1C[C@@H]2[C@H]([C@@H](O)C[C@@]3(C)[C@H]2CC[C@]3(O)C(=O)CO)[C@@]2(C)C=CC(=O)C=C12	0	0	5.6µM!	0	0	0	0
COc1ccc(/C=C/c2c(-c3ccc(OC)cc3)sc3ccc(N4CCOCC4)cc23)cc1	0	?	0	0	-	-	-
Cc1cc2c(=O)n(Cc3ccco3)c(SCC(=O)NCc3ccco3)nc2s1	0	0	3.5µM	0	0	2.8µM	0
COC(=O)c1c(NC(=O)Cc2cccs2)sc2c1CCCC2	0	0	5µM	0	?	13µM	?
COC(=O)c1nn2c(C(F)(F)F)cc(-c3ccc(Br)o3)nc2c1Br	0	-	5.6µM	-	0	?	0
CCOc1ccc(C2C(=O)N(C3CCCCC3)CC(=O)N2Cc2ccccc2OC)cc1OC (stereo unspecified)	0	0	-	0	0	-	-
Cc1cc(C)c(C(=O)OCCNC(=O)c2cccnc2)cc1C	0	-	8.9µM	-	0	?	0
COCCN(C(=O)COC(=O)c1cc2c(s1)CCC2)c1c(N)n(Cc2ccccc2)c(=O)[nH]c1=O	0	0	?	0	0	0	0
CCOCCc1nnc(NC(=O)C(=O)c2cc(C)n(-c3ccc(C)c(C)c3)c2C)s1	0	0	-	0	0	-	-
O=S(=O)(/C(=C\c1ccc(C(F)(F)F)cc1)c1nc2ccccc2[nH]1)c1ccccc1	11µM	?	1.4µM	?	-	7.9µM	0
CC1CN(C)C(C)c2c1oc1ccc([N+](=O)[O-])cc21 (stereo unspecified)	0	0	?	0	0	25µM	0
CCCOc1ccc(/C=C/C(=O)Nc2ccc([N+](=O)[O-])cc2C)cc1	0	0	?	0	0	-	-
Cc1ccc(OCCCCNC2CCCC(C)C2C)c(C)c1 (stereo unspecified)	0	?	7.9µM	10µM	0	25µM	?
O=C(OCc1ccco1)c1ccc2c(c1)N(Cc1cccc(F)c1)C(=O)c1ccccc1S2	0	0	-	0	0	-	-
CC(Nc1cc(N2CCNCC2)ccc1[N+](=O)[O-])c1ccccc1 (stereo unspecified)	0	14µM	3.5µM	?	0	?	0
O=C(NC1c2ccccc2-c2ccccc21)c1ccco1	0	?	?	?	0	7.9µM	0
CC(=NNC(=S)N1CCN(C2CCCCCC2)CC1)c1ccccn1	?	?	0.89µM	?	-96	0.11µM	?
Cc1cc(=O)n(C)c(=O)n1CCCCCCOc1cccc([N+](=O)[O-])c1	?	0	7.1µM	0	0	10µM	0
C=C(c1ccc(O)cc1)c1ccc(O)cc1	?	-	8.9µM	0	0	14µM	0
Cc1cc(N2CCN(Cc3nc(-c4ccc(Cl)cc4)oc3C)CC2)cc(C)n1	0	0	2.2µM	?	?	10µM	?
COc1cccc(C(=O)Oc2c(CN3CCOCC3)cc(Cl)c3cccnc23)c1	?	-	4.5µM	-	-78	?	?
CC1CC(C)C(=O)C(C(CC2CC(=O)NC(=O)C2)OC(=O)CC(=O)c2ccccc2)C1 (stereo unspecified)	0	4µM	5µM	1.8µM	-98	13µM	0
SMILES	FMDV inh	VACV mCherry inh	HCV inh	Vaccinia Venus	HCMV inh	HCV inh confirm	HCV host tox
Cc1sc2nc(SCC(=O)c3cccs3)n(Cc3ccco3)c(=O)c2c1C	0	-	0	-	0	?	2.8µM
Cc1ccc(C)c(CNc2ccc(S(=O)(=O)N3CCCCC3)cc2)c1	?	-	4.5µM	-	?	25µM	31µM
COC(=O)c1cc(CNC(=O)c2ccccc2OC)cc(NC(=O)c2ccccc2F)c1	0	0	-	0	-	-	-
CCc1nc(Nc2ccc(F)c(Cl)c2)c2c3c(sc2n1)CCCC3	0	0	-	0	?	-	-
COc1ccc(NC(=O)C2CCCN2S(=O)(=O)c2ccc3c(c2)CCCC(=O)N3)cc1Cl (stereo unspecified)	?	0	-	0	0	-	-
CN1CCN(/N=C/c2ccc(-c3ccc([N+](=O)[O-])cc3Cl)o2)CC1	0	0	8.9µM	0	?	?	0
Cc1ccsc1/C=N/NC(=O)c1c[nH]c2ccccc12	0	?	0	0	0	-	-
Cc1cc(C)c(/C=C/c2onc(C)c2S(=O)(=O)N2CCC(C(=O)N(C)Cc3ccccc3)CC2)c(C)c1	0	0[7.34 µM]	-	0[7.34 µM]	0	-	-
Cc1ccc(NC(=O)C2CCC(CNS(=O)(=O)c3csc(C(N)=O)c3)CC2)cc1Cl (stereo unspecified)	0	0	-	0	0	-	-
Cc1cccc(CC(=O)N[C@@H](Cc2ccccc2)C(O)c2nc3ccccc3[nH]2)c1 (stereo partly specified)	-	-	-	-	0	-	-
